# Measured values taken from PubChem BioAssay AID720532 (National Center for Advancing Translational Sciences (NCATS), 2013).
# About 1,200 (6.7%) of roughly 18,000 compounds were called active. Not shown: some 16% with an inconclusive outcome. This is one part of a sample in which actives are shown more often than they occur. Unmarked numbers belong to inactive results. Calls follow the shape of the full dose curve; tested in HEK293 cells.
# Assay: qHTS for Inhibitors of binding or entry into cells for Marburg Virus
# Details: Marburg virus pseudotype entry/binding inhibition, cell-based; series mostly up to 49.2 µM; activity change, negative = inhibition: at the top concentration
# % is scaled to controls: 0 for no effect and ±100 for the full control effect; potency is read from the fitted curve at half-maximal effect.
SMILES,"activity change, negative = inhibition",Potency
Nc1ncnc2c1ncn2C1CC(O)C(CO)O1 (centres undefined),11.5%,–
CC(C)[C@H]1CC[C@@H](C)C[C@H]1O,-12.9%,–
CCOC(=O)C1C/C(=C\C(C)=O)c2cccc(C(F)(F)F)c2O1 (centres undefined),6.48%,–
C=CCOC(=O)C(=C)C,9.41%,–
COc1ccc(C2CC(=O)Oc3ccc(C(C)(C)C)cc32)cc1 (centres undefined),4.9%,–
OC[C@H]1O[C@H](C#Cc2ccccc2)C=C[C@H]1O,19.6% [at 8.59 µM],–
NNc1nnc(Cc2ccncc2)c2ccccc12,–,11.2 µM (active)
CC(C)(C)Nc1oc(-c2ccccc2)nc1C=Cc1ccccc1,3.65% [at 8.59 µM],–
C[C@@H]1C(c2ccccc2)=Cc2[nH]c(=O)[nH]c2C[C@@H]1C(=O)N1CCCC1,7.81% [at 8.59 µM],–
COc1ccc2[nH]cc(CCNCc3ccc(Br)cc3)c2c1,–,15.8 µM (active)
CCC(=O)C[C@@H](NC(=O)OC)c1ccccc1,-1.71% [at 8.59 µM],–
COc1ccc2[nH]cc(CCNc3nc(-c4cccc(NS(C)(=O)=O)c4)nc4ccccc34)c2c1,-18.6%,–
CC(C)(C)OC(=O)NCCCCC1=CC2=CC(=O)C(C)(OC(=O)c3cccs3)C(=O)C2=CO1 (centres undefined),-6.53%,–
CCOC(=O)CN1C(=O)N[C@@H](c2ccc(Br)cc2)C(C(C)=O)=C1C,-0.139%,–
Oc1c(Cl)cc(Cl)c(Cl)c1Cc1c(O)c(Cl)cc(Cl)c1Cl,–,15.8 µM (active)
C[C@@H]1C(c2ccc(F)cc2)=NN(c2ccc(Br)cc2)[C@H]1C(=O)N1CCOC1=O,-15%,–
CN(Cc1ccccc1F)c1cc2c(c3c1ccn3C)C1CCC2O1 (centres undefined),19.5%,–
C=C1/C(=C\C=C2\CCCC3(C)C2CCC3C(C)/C=C/C(O)C2CC2)CC(O)CC1O (centres undefined),-5.17%,–
Cc1cnc(C)c(-c2cc(F)c3c(c2)CC(CNC(=O)c2cccc(Cn4cccn4)c2)O3)n1 (centres undefined),10.3%,–
C1CC[C@H]([C@@]23C[C@H](C[C@H]4CCCN[C@H]42)[C@@H]2CCCCN2C3)NC1,–,12.6 µM (active)
Cc1ccc(S(=O)(=O)N2CCC(=O)N([C@H](COCc3ccccc3)Cc3ccccc3)CC2)cc1,6.8%,–
COC(=O)CC=C[C@@H](C)[C@H](NC(=O)OCC(Cl)(Cl)Cl)c1ccc2ccccc2c1,-17.9% [at 8.59 µM],–
N#Cc1c(Cl)c(Cl)c(Cl)c(C#N)c1Cl,–,1.12 µM (active)
CCCCN1CC(CO)Oc2cccc(F)c2S1(=O)=O (centres undefined),23.1%,–
C=CCCN(Cc1ccccc1)S(=O)(=O)c1ccccc1Br,-6.66%,–

SMILES,"activity change, negative = inhibition",Potency
COc1ccccc1CNc1ncnc2ccc(-c3c(C)noc3C)cc12,8.89%,–
COc1ccc(CC(N)C(=O)NC2C(O)[C@H](n3cnc4c(N(C)C)ncnc43)O[C@@H]2CO)cc1 (some centres undefined),–,3.98 µM (active)
C=C(C(C)=O)C(O)c1ccc([N+](=O)[O-])cc1 (centres undefined),-9.42%,–
COc1ccc(-c2nc3c(c4c2C[C@H](c2ccccc2)OC4)CN(C(=O)c2cccnc2)CC3)c(C)c1,29.8% [at 8.59 µM],–
COc1cccc([C@H](O)Cn2cc(-c3ccc(CON=C(C)C)cc3)nn2)c1,7.92% [at 8.59 µM],–
CCCNC(=O)CC1OC(C2CCCCC2)Cc2ccccc21 (centres undefined),-26.1% [at 8.59 µM],–
CCOC(=O)N1CCN(Cc2ccc3c(c2)CN(C(=O)c2cccc(-n4cccn4)c2)CCO3)CC1,-8.81%,–
CCCC(C(=O)OCCN(CC)CC)(c1ccccc1)c1ccccc1,–,15.8 µM (active)
COc1ccc(C[C@H](N)C(=O)N[C@@H]2[C@H](O)[C@H](n3cnc4c(N(C)C)ncnc43)O[C@@H]2CO)cc1,–,2.24 µM (active)
CCCN(CCc1ccccc1)C1CCc2c(O)cccc2C1 (centres undefined),–,35.5 µM (active)
C[C@H]1C/C=C/[C@@H]2[C@@H]3O[C@]3(C)[C@@H](C)[C@H]3[C@H](Cc4ccccc4)NC(=O)[C@]32OC(=O)O/C=C/[C@](C)(O)C1=O,–,0.251 µM (active)
O=S1(=O)CC(N2CCC(Cc3ccccc3)CC2)CN1Cc1ccccc1 (centres undefined),2.7%,–
CCCCCCN1C[C@@H](O)[C@H](n2cc(C3CC3)nn2)C[C@H]1c1ccccc1,-14.4%,–
CC(=O)OC[C@H]1O[C@@H](O[C@H]2[C@H](O)[C@@H](OC(=O)c3ccccc3C(=O)O)[C@H](O)O[C@@H]2COC(C)=O)[C@H](O)[C@@H](OC(=O)c2ccccc2C(=O)O)[C@@H]1O,–,3.55 µM (active)
OCCN1CCN(CC/C=C2\c3ccccc3Sc3ccc(C(F)(F)F)cc32)CC1,–,12.6 µM (active)
C[C@@]12CC[C@H]3[C@@H](CC[C@]4(O)C[C@H](O)CC[C@@]34C=O)[C@]1(O)CC[C@@H]2C1=CC(=O)OC1,–,1 µM (active)
CO/N=C(/C(=O)N[C@@H]1C(=O)N2C(C(=O)O)=C(Cn3nnc(C)n3)CS[C@H]12)c1csc(N)n1,13%,–
COC(=O)c1cc(C(=O)OC)n2ccc3cc(OC)c(OC)cc3c12,51.8% [at 8.59 µM],–
CCC(C)(C)N=C(NC#N)Nc1cccnc1,19.6%,–
c1ccc(CN2CCN(Cc3ccc4c(c3)CN(Cc3c[nH]c5ccccc35)CCO4)CC2)nc1,–,10 µM (active)
CC(C)(O)CCC(O)[C@@](C)(O)C1CC[C@]2(O)C3=CC(=O)C4CC(O)C(O)C[C@]4(C)C3CC[C@]12C (some centres undefined),7.71%,–
CCCCCCCC/C=C\CCCCCCCC(=O)NCC(=O)O,-13%,–
CC12C=C(C=Cc3ccc(F)cc3)C(C)(C1)C(c1ccc(F)cc1)CC2=O (centres undefined),8.67% [at 8.59 µM],–
COc1ccc2c(c1)O[C@@H](c1ccc3c(c1)OCO3)[C@H](OC(=O)NCc1ccco1)C2=O,25%,–
